The campaign covered roughly 56,000 sequences. About 2,900 (5.2%) were called active. No stated cut-off is given here; in the data, active = GI50 up to about 1.1 µM and inactive = higher. Only a sample is shown. Results with a measured potency or affinity are listed apart.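 Values below derive from 48-hour exposures of cells grown in 96-well plates, with endpoints linearly interpolated between the two concentrations bracketing the appropriate inhibition level. Here, GI50 denotes the concentration required for 50% inhibition of growth.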

These results are taken from ChEMBL document CHEMBL1201862, “PubChem BioAssay data set” (2004).

The assay concerns SK-OV-3. Put plainly: NCI tumour cell line growth inhibition, 48 h.
“[Bis(aminomethyl)tetramethylenesilane]tetrachloropaltinum(IV), CHEMBL2146189” had a GI50 of 6.97 µM.

Substance “cis-Bis[[(trimethylsilyl)methyl]amino]tetrachloroplatinum(IV), CHEMBL2146191” had a GI50 of 17.6 µM.

With “[Bis(aminomethyl)ethylmethylsilane]tetrachloroplatinum(IV), CHEMBL2146192”, the GI50 came to 13.1 µM.

CISPLATIN, CHEMBL11359: the GI50 is 5.35 µM.

“[Bis(aminomethyl)dimethylsilane]dichloroplatinum (II), CHEMBL2146201”: the GI50 is greater than 100 µM.

“mu-(1,7-nanodiamine-N,N')bis-(cis-aminedichloroplatimum (II)), CHEMBL2146215” registered a GI50 of 64.9 µM.

Regarding “[Bis(aminomethyl)pentamethylenesilane]tetrachloropaltinum(IV), CHEMBL2146204”, the GI50 was determined as 4.5 µM.

With “[Bis(aminomethyl)dimethylsilane]tetrachloroplatinum(IV), CHEMBL2146190”, the GI50 was 12.8 µM.

With “[Bis(aminomethyl)pentamethylenesilane]dichloropaltinum(II), CHEMBL2146202”, the GI50 came to 5.12 µM.

In turn, “[Bis(aminomethyl)diethylsilane]tetrachloroplatinum(IV), CHEMBL2146203” returned a GI50 of 1.69 µM.

“[Bis(aminomethyl)tetramethylenesilane]dichloropaltinum(II), CHEMBL2146205” returned a GI50 of 26.2 µM.
